Test results published in the supplement of paper PMC3334620.
In all, about 33,000 sequences were measured (“E-score (-0.5 to 0.5)”: median about -0.032, highest 2% from about 0.36 on). The full list was thinned out, with the highest values kept by preference.

Each sequence was assayed against T1, Sko1 (UniProt Q02100) (assay: PBM E-score (8-mer binding enrichment) (E-score (-0.5 to 0.5)); higher = stronger / more preferred TF binding). Conditions: protein concentration: 200 nM; construct: GST-full length.
T1 sequence: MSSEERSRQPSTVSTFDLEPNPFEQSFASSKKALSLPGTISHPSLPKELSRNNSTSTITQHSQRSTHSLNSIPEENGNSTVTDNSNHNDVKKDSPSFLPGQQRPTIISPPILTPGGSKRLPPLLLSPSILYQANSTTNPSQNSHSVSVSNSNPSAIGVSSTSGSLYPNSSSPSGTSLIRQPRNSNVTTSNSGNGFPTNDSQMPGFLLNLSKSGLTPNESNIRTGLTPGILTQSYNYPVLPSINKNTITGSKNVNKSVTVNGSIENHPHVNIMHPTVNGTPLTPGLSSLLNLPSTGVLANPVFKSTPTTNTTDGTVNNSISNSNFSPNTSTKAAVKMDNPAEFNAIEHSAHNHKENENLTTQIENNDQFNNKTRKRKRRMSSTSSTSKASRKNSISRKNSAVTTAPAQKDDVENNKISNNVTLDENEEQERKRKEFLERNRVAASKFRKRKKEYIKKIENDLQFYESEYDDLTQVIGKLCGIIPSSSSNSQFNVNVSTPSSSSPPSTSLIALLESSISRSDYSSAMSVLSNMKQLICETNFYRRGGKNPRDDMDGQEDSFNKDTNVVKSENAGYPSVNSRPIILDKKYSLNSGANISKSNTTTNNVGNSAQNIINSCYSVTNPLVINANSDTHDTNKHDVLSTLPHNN
Description: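 Universal 'all 10-mer' protein binding microarrays (Agilent AMADID 015681) probed with GST-tagged S. cerevisiae TFs (full-length or DBD) made by in vitro transcription/translation (PURExpress), about 100-200 nM. Bound TF was detected with fluorescent anti-GST. Each ungapped 8-mer (which stands for itself and its reverse complement) is scored by the PBM enrichment score (E-score), a modified Wilcoxon-Mann-Whitney statistic from -0.5 to +0.5, computed with the Universal PBM Analysis Suite. Scale: above 0.35 generally sequence-specific binding.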

| Sequence | PBM E-score |
| --- | --- |
| ACTGACGA | 0.364 |
| GATGCGTA | 0.272 |
| CTGTGCGC | -0.113 |
| ACACGCAC | 0.158 |
| AAGTAACT | 0.153 |
| ACGTGGAC | 0.33 |
| ATTGACGG | 0.0348 |
| TGATTCAA | 0.144 |
| CTGACGCA | 0.403 |
| GAGATCCC | -0.171 |
| ACACATAC | 0.124 |
| TGTTGCAA | 0.131 |
| AATGATGT | 0.427 |
| GCAGATGA | -0.0175 |
| ACTAGATC | -0.0827 |
| GTCATGAA | 0.221 |
| ACTTAGAG | -0.0119 |
| GTCGCGTA | 0.363 |
| CATATGAG | -0.0409 |
| ATAATGGA | 0.068 |
| GTGAGCCA | -0.0673 |
| AGTCATAG | -0.0111 |
| ACTCAGCT | -0.174 |
| AAAACAGA | 0.112 |
| ACGTACAA | 0.414 |

| Sequence | PBM E-score |
| --- | --- |
| CGTATGAG | 0.267 |
| AATCATAC | 0.253 |
| GTGCCTCA | -0.118 |
| AATCCAAT | 0.0698 |
| AAAGTCTT | 0.0148 |
| CGCGAATA | 0.0754 |
| ACATGACG | 0.474 |
| AATTGCGG | -0.172 |
| CTCCAGGA | -0.0718 |
| CGACCGCA | -0.266 |
| AGTAACAC | -0.0531 |
| ACGTAGCG | 0.42 |
| CTCGCGTA | 0.212 |
| CGCCCTGC | -0.236 |
| GGTAAAAA | 0.0275 |
| ATGATGAC | 0.327 |
| CTTCAATA | 0.197 |
| CCTCAGAG | -0.374 |
| CGGGCTCC | -0.343 |
| TAGTGGAA | -0.149 |
| AGCGAAAC | 0.163 |
| CGTGAGAA | 0.117 |
| AAAGACTA | 0.026 |
| AGCTCAAC | -0.147 |
| CAACATTC | -0.167 |

| Sequence | PBM E-score |
| --- | --- |
| AGAACCAG | -0.306 |
| AGTGACTC | -0.0159 |
| AATCACGA | 0.0581 |
| GAAAAAAC | 0.201 |
| CCGTACAC | -0.0557 |
| CGTTCAAC | 0.112 |
| TGTCGTAA | 0.412 |
| ATGATGTC | 0.446 |
| ATTACGGC | 0.303 |
| CAGTGAGA | 0.0132 |
| GCCTTAGC | -0.113 |
| ATGGCGTA | 0.449 |
| ATCCGTCG | -0.197 |
| AATGACGG | 0.388 |
| AGCGACAG | -0.155 |
| CCACGTGA | 0.339 |
| TAACGTCA | 0.48 |
| AGTATACG | 0.267 |
| ATAACGTA | 0.461 |
| CGTGCGAC | 0.0911 |
| ATGACACC | 0.26 |
| CCCTCATC | -0.29 |
| CGTGGGAA | 0.00507 |
| GCTCGTAA | 0.231 |
| CACACGCG | 0.104 |

| Sequence | PBM E-score |
| --- | --- |
| GGCGTACA | -0.0526 |
| ATGCCCGG | -0.334 |
| ACTCGTAA | 0.345 |
| AAGTCAGT | -0.0135 |
| AATAAGCT | 0.0887 |
| CTGACGTA | 0.489 |
| CGTAACAA | 0.344 |
| AGAGTCAT | -0.0362 |
| TCCGTAAA | -0.0256 |
| CTGCCCGC | -0.0733 |
| CTACGAAC | 0.0886 |
| ACGTTTTA | 0.364 |
| GCTACGCA | 0.294 |
| GGTGACCA | -0.137 |
| ATACGTAC | 0.473 |
| CCTGCGGC | -0.427 |
| AGTACTCG | 0.0859 |
| ACCGTATA | 0.0367 |
| CGTAATAC | 0.451 |
| ACCACGAA | 0.131 |
| ACTCTCTG | -0.135 |
| ACACGTAT | 0.463 |
| ACGCCCTC | -0.134 |
| ATTTCAAC | 0.0828 |
| ACGACGAT | 0.127 |

| Sequence | PBM E-score |
| --- | --- |
| TCGTAGCA | 0.217 |
| CGCGTATA | 0.244 |
| AGTCATTC | 0.135 |
| AAGGTGCT | -0.238 |
| ACCACGTA | 0.441 |
| GTTCGTGA | -0.0757 |
| CGTCATTC | 0.482 |
| ACGTACCT | 0.377 |
| GCTAAGCC | -0.23 |
| ACCAAGCT | 0.0443 |
| ATTCGTCG | 0.22 |
| ACGCCCAG | -0.0834 |
| CTACGTCC | 0.298 |
| ACGTGTCG | 0.385 |
| GACTCACC | -0.118 |
| CAAGTCGC | -0.173 |
| GACGTAAC | 0.467 |
| AACATACT | 0.0365 |
| CCAAACCG | -0.149 |
| GTATTGCA | 0.0688 |
| GTTGAGCA | 0.0589 |
| AGTGCGTA | 0.376 |
| AAAACCGG | -0.128 |
| CCCCGTAA | 0.0319 |
| CAGTGACA | 0.0692 |

| Sequence | PBM E-score |
| --- | --- |
| GTGACGCA | 0.457 |
| ATCGCTAG | -0.0122 |
| GGGCGCTA | -0.0254 |
| ATAACGAA | 0.268 |
| ATCACGCC | 0.0558 |
| CATGCCTC | 0.0373 |
| GTGCGTAA | 0.418 |
| ATGTTTTG | 0.109 |
| AATGACGA | 0.476 |
| CGAGTATA | -0.0254 |
| CGTAACGC | 0.34 |
| ATGAATTC | 0.0634 |
| AAGGTAGT | -0.172 |
| ATACGTTG | 0.391 |
| CGATCGCG | 0.0985 |
| ATCTTCGC | 0.1 |
| GCGTATAC | 0.365 |
| ACGTGACA | 0.394 |
| TAACGCCA | 0.144 |
| GTCTGCAC | -0.118 |
| TAGCTACA | 0.13 |
| ACGAGCAG | -0.0309 |
| AAAACGCC | 0.0157 |
| ACGTGGCT | 0.321 |
| CAGCTGAC | 0.0244 |

| Sequence | PBM E-score |
| --- | --- |
| CTTGGGTC | -0.348 |
| AGGCGTAC | 0.105 |
| ATACGAAT | 0.286 |
| CTAGAAGA | 0.0318 |
| CCTCGTCC | -0.209 |
| ACGTAACA | 0.464 |
| ACGTAGAC | 0.415 |
| AAATCCCC | -0.238 |
| TGCTTCCA | -0.067 |
| ACTCAAAC | 0.0881 |
| CAACGTTA | 0.257 |
| ATCACGGA | 0.126 |
| ACACGTCC | 0.214 |
| CGTATGGC | 0.348 |
| CATACGCA | 0.392 |
| CCGTAGGA | -0.29 |
| ATGCGTCG | 0.0928 |
| GAACGTAA | 0.428 |
| CCGTAAAA | 0.053 |
| GACGTTGA | 0.269 |
| ATTTAGTG | 0.0842 |
| CGAATACC | -0.0967 |
